Compound activity (PubChem BioAssay)
The sample as a whole holds a higher share of hits than the screen did.
Algae TAG accum: inducers of TAG accumulation in Chlamydomonas, primary screen, qHTS, Chlamydomonas reinhardtii; calls only at 10 µM (by protocol); Nile Red fluorescence, 72 h; 0.84% of 44,000 active; AID 1159537, 2015; call rule not given here;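 also: hits raise Nile Red signal meaning more stored TAG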
Starred values were filed as active, the others as inactive; i = inactive; + = active, no number.

SMILES	Algae TAG accum
c1ccc(OCCN2CCCC2)cc1	i
Cc1ccc(NC(=O)c2ccccc2[N+](=O)[O-])cc1F	i
Cc1ccccc1OCCOCCN1CCN(C)CC1	i
C1=CC2CC1CC2CN1CCN(c2ccccc2)CC1 (stereo not drawn)	+
O=C(NCCNC(=O)C12CC3CC(CC(C3)C1)C2)C12CC3CC(CC(C3)C1)C2	i
COc1ccc(CN2CCN(c3ccc([N+](=O)[O-])cc3)CC2)cc1OCc1ccccc1	i
CCCC(O)C#CCN1CCCCC1 (stereo not drawn)	i
CCN1C(=O)CC(N2CCN(c3ccc(Cl)cc3)CC2)C1=O (stereo not drawn)	i
OC(COc1ccc(OCC(O)CN2CCCC2)cc1)CN1CCCC1 (stereo not drawn)	i
COc1ccc(CNC(=O)CSc2nnc(-c3cccc(OC)c3)n2C)cc1	i
CCOc1ccc(N(C(C)C(=O)NCc2ccccc2OC)S(C)(=O)=O)cc1 (stereo not drawn)	i
Cc1cc(NC(=O)COc2ccc(Br)cc2)no1	i
O=C(Nc1ccccc1I)c1ccc(Cl)cc1	i
COc1ccccc1N1CCN(CC(O)COCc2ccc3c(c2)OCO3)CC1 (stereo not drawn)	i
Cc1c(C(=O)Nc2ccc(F)c(Cl)c2)cccc1[N+](=O)[O-]	i
O=C(Nc1ccccc1C(=O)NCc1ccccc1)c1ccc(F)cc1	+
Brc1ccc2ncnc(N3CCOCC3)c2c1	i
Cc1ccc(Cl)cc1-c1ccc(/C=C/[N+](=O)[O-])o1	i
Cc1sc(NC(=O)c2cccnc2)nc1-c1ccc(Br)cc1	i
Cc1ccc(CN2CCCC(CO)C2)cc1 (stereo not drawn)	+
CCN(CC)c1ccc(CN2CCSCC2)cc1	i
C=CCc1cc(C)ccc1OCCCCN1CCN(C)CC1	i
C=CCn1c(SCC(=O)O)nnc1-c1ccc([N+](=O)[O-])cc1	+
Cc1cc(C)c(C)c(OCCCCN2CCOCC2)c1	+
O=C(c1ccccc1)c1ccc(OCCN2CCOCC2)cc1	i
SMILES	Algae TAG accum
CCOc1ccc(OCCOCCN2CCOCC2)cc1	i
C=CCn1c(SCC(=O)N2CCCCC2)nc2ccccc2c1=O	i
COc1ccc(CN2CCN(c3ccccc3Cl)CC2)c(OC)c1OC	i
COc1cc(NC(=O)COc2ccc(Br)cc2C)cc(OC)c1	i
Cc1cccc(-c2noc(-c3cccc([N+](=O)[O-])c3)n2)c1	i
Cc1ccc(OCCCCN2CCOCC2)c(Br)c1	i
O=C(C1=C(O)C(=O)N(CCN2CCOCC2)C1c1cccs1)c1cccs1 (stereo not drawn)	i
O=C(C1CCN(CCCc2ccccc2)CC1)N1CCc2ccccc2C1	i
Cc1ccc(S(=O)(=O)c2cc3c(=O)n4cc(C)ccc4nc3n(Cc3ccccc3)c2=N)cc1	i
CCOc1ccccc1NS(=O)(=O)c1ccc(NC(C)=O)cc1	i
CCN(CC)c1cc(C)nc(N)n1	+
C=C(C)CN(CC)C(=O)C1CCN(Cc2cccnc2)CC1	i
CCC(C)c1ccccc1OCCOCCN1CCOCC1 (stereo not drawn)	+
O=[N+]([O-])c1ccc(OCCCCN2CCCCC2)cc1	i
O=[N+]([O-])c1ccc(CN2CCN(Cc3cc(Br)ccc3O)CC2)cc1	+
C=CCc1cc(OC)ccc1OCCCCn1ccnc1	i
COc1ccc(NC(=O)Nc2nnc(-c3ccc(OC)cc3)s2)cc1	i
Cc1c(Cl)cccc1Nc1nc(N)nc(CN2CCCCC2)n1	i
COc1ccc(C(=O)Nc2nc(-c3ccc(OC)c(OC)c3)c(C)s2)cc1	i
COc1ccccc1N1CCN(C2CCN(Cc3c[nH]c4ccccc34)CC2)CC1	i
C/C=C(\C)CN1CCN(Cc2ccccc2)CC1	i
O=C(Nc1ccc([N+](=O)[O-])cc1)c1cccc(Cl)c1Cl	+
CC(C)c1ccc(C(=O)Nc2ccccc2C(N)=O)cc1	i
O=C(c1ccccc1)N1CCN(C(=O)c2ccc(Cl)cc2Cl)CC1	i
O=C(Nc1ccc(F)cc1)c1ccccc1[N+](=O)[O-]	i
SMILES	Algae TAG accum
COc1ccc(S(=O)(=O)N2CCN(S(=O)(=O)c3ccccc3[N+](=O)[O-])CC2)cc1	i
Brc1ccc(C2=CSC3=NCCN23)cc1	i
Cc1ccc(S(=O)(=O)n2ccc(C)n2)cc1	i
CCC(C)c1ccc(OCCCN2CCN(C)CC2)cc1 (stereo not drawn)	+
COc1ccc(OCC(O)CN2CCN(Cc3ccccc3)CC2)cc1 (stereo not drawn)	i
Cc1cc(C)c(OCCN2CCOCC2)c(C)c1	i
CN(C)CCNC(=O)c1ccc(S(=O)(=O)N2CCOCC2)cc1	i
CCC(C)c1ccc(NC(=O)c2ccc([N+](=O)[O-])cc2Cl)cc1 (stereo not drawn)	i
CC1CCc2c(sc(NC(=O)c3ccccc3[N+](=O)[O-])c2C(N)=O)C1 (stereo not drawn)	i
Cc1ccc(OCCCCN2CCCC2)cc1C	+
C1=CC2CC1CC2CN1CCN(Cc2ccncc2)CC1 (stereo not drawn)	i
